Screens as filed in PubChem.
Smad3 inh = blocks human Smad3 binding to FoxH1 peptide; TR-FRET Smad3/Dy647-FoxH1 peptide binding, europium anti-His; inhibition, % at 25 µM; hit rate 0.29% among 88,000;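 active = compounds that reduce the energy-transfer binding signal between the protein and its labelled peptide by more than half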;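 also: 0% = Smad3 plus labelled peptide maximal FRET and 100% = peptide-only background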
Target sequence (P84022 whole entry, looked up): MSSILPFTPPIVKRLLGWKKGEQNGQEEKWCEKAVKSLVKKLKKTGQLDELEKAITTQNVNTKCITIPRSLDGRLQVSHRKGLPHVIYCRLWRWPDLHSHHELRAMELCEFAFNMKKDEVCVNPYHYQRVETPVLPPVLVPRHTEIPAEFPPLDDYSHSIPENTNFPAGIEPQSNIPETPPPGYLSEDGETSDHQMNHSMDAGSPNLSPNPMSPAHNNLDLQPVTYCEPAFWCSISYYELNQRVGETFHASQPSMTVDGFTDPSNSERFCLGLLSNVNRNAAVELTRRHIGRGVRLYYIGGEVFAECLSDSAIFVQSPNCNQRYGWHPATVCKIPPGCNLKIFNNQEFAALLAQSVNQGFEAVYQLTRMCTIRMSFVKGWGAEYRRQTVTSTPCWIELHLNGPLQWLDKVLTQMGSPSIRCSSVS
Measles CPE = protection of cells from measles virus | Measles virus-infected cells, CPE protection, absorbance | hit rate 1.5% among 140,000 | protection (pct of control), % at 4 µM; in the data active = protection mostly above about 24%, no sharp cut-off; inactive = mostly below about 26%
MT1-MMP txn act = activates MT1-MMP transcription; HT1080 MT1-MMP promoter luciferase reporter, luminescence, overnight; stronger effect = higher value; activation factor at 10 µM; hit rate 0.16% among 86,000; AID 750;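 active = activation factor of at least 2 for MT1-MMP transcription at 10 µM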
An asterisk follows results filed as active; / = no result shown; [ ] = another dose, or the depositor's remark. Compounds with a hit are over-represented: about 1.7% of the library has one in this group of screens.

SMILES	Smad3 inh	Measles CPE	MT1-MMP txn act
C[N+](C)(C)CCCSc1nc2ccccc2[nH]1	20	/	/
CCC(CC)c1nnc(NC(=O)c2cc(C(=O)OC)cc([N+](=O)[O-])c2)s1	/	4	/
C=CCn1c(-c2ccc([N+](=O)[O-])cc2)n[nH]c1=S	/	38*	/
COc1ccccc1Nc1nc2nonc2nc1N1CCC(C)CC1	/	78*	/
O=C(CN1C(=O)c2ccccc2C1=O)N1CCN(C2c3ccccc3-c3ccccc32)CC1	/	21	/
COc1cc(/C=N/NC(=O)c2ccc(COc3ccccc3Cl)o2)cc(Br)c1O	/	5	/
CCOc1ccc(NC(=O)Nc2ccc3c(c2)N(C)C(=O)CS3)cc1	16	41*	1
CC(C)[C@@H](C)/C=C/[C@@H](C)[C@@H]1CC[C@@H]2C3=CC=C4C[C@@H](O)CC[C@]4(C)[C@@H]3CC[C@]21C	21	/	/
CCc1c2c(nc3ccc(OC)cc13)COC2	/	/	1.3
CCOC(=O)c1c(C)n(C)c2ccc(OC(=O)c3ccoc3)cc12	-15	39*	1.2
O=C(NCc1ccco1)C(c1ccccc1)N(Cc1ccccc1)C(=O)Cn1nnc2ccccc21 (stereo not given)	-4	41*	1.2
CC(=O)c1cccc(NC(=O)CN(c2ccccc2)S(C)(=O)=O)c1	58*	9	1.2
COCCCNC(=O)c1ccc(C(=O)NCCCOC)cc1	8	5	1.1
C[C@@H](C[C@H](N)C(=O)O)C(=O)O	-6	/	/
CCC1=C(OC(=O)N(CC)CC)N2C(=O)OC(=NCC3CC3)[C@]2(C)[C@H]2C1=CC[C@H]1C(=O)N(c3ccccc3)C(=O)[C@H]12	/	/	1.1
O=C1c2ccccc2C(=O)N1CC(O)CNc1ccc(Br)cc1 (stereo not given)	/	24	/
CNS(=O)(=O)c1ccccc1C(=N)c1ccccc1	2	/	/
CC(=O)c1nc(N2C(=O)CC(Cc3cccc(C)c3)C2=O)sc1C (stereo not given)	/	43*	/
C/C(N[O-])=C(\C)[N+]([O-])=[Cu].C/C(N[O-])=C(\C)[N+]([O-])=[Cu].CC(=N\[O-])/C(C)=N/[O-].CC(=N\[O-])/C(C)=N/[O-]	49	/	/
COC1=Cc2c(ccc3ccc(=O)oc23)OC1(C)C	7	1	0.9
COc1ccccc1C1N(c2ccc(Cl)cc2)C(=O)C2CCCN21 (stereo not given)	5	6	1.5
CCCCOc1ccc(Br)cc1/C(C)=N/NC1=NCCN1	-9	6	0.5
C=CCn1c(C)cc(C(=O)COc2ccc(C)nc2[N+](=O)[O-])c1C	/	7	/
Cc1ccc(S(=O)(=O)O[C@H]2C[C@@H](C(C)(C)C)CC[C@@H]2c2ccccc2)cc1	3	/	/
Clc1ccc(CSCCc2ccncc2)cc1Cl	6	/	/
SMILES	Smad3 inh	Measles CPE	MT1-MMP txn act
NC(=O)c1c(NC(=O)CCCC(=O)O)sc2c1CCCCCC2	/	15	/
CCn1c2ccccc2c2cc(CN3CCN(S(=O)(=O)Cc4ccccc4)CC3)ccc21	/	16	/
CC1=C(C(=O)OCc2ccccc2)C(c2ccccc2OC(=O)c2ccc(I)cc2)NC(=O)N1CCCC(=O)O (stereo not given)	/	/	1.1
CCN(CC)S(=O)(=O)c1cc(C(=O)Oc2cccc(-c3cnc4ccccc4n3)c2)ccc1Br	/	11	/
CC(=O)c1cn(S(=O)(=O)c2ccccc2)c2ccccc12	/	5	/
N#Cc1ccc(OC(=O)c2ccc(N=C(N)N)cc2)cc1	-2	/	/
Nc1nc(C2CCCCC2)cs1	4	7	1.1
CN(C)CCCN=C(N)N	-11	/	/
c1ccc2c(c1)CC(N1CCCCC1)c1ccccc1N2 (stereo not given)	1	42*	1.1
COc1ccc(N(CC(=O)O)N=O)cc1	20	/	/
CCC1=NNc2cccc3c(OC)ccc1c23	65*[fluorescence artefact?]	9	1
O=c1c2ccccc2c2ccccc2c(=O)n1-c1cc2c3ccccc3ccc2c2ccccc12	86*	/	/
CC(C)C(=O)Nc1ccc(C(=O)N2CCN(C(=O)c3ccco3)CC2)cc1	-18	9	1.3
O=C1COc2ccc(C(=O)c3ccccc3C(=O)NCc3ccccc3)cc2N1	-5	22*	0.9
CN1CCN(CC(=O)Nc2cccc3ccccc23)CC1	-6	/	/
Nc1nc(N)c2[nH]c(CNC3CCC(C(=O)O)CC3)nc2n1 (stereo not given)	4	/	/
CCOC(CCNC(=O)c1cn(-c2cccc(C)n2)cn1)OCC	/	34*	/
O=C(Cn1cnc2c(cnn2-c2ccccc2)c1=O)Nc1ccc(S(=O)(=O)N2CCOCC2)cc1	/	12	/
COc1ccc(C(=O)N/N=C2\C(=O)c3c(C)cc(C)cc3CC2(C)C)cc1	-14	/	/
COc1ccc(-c2cc(-c3ccccc3O)[nH]n2)cc1	5	14	2.5*
COc1ccc(OC)c(C2C3=C(CC(C)(C)CC3=O)Nc3nnnn32)c1 (stereo not given)	/	31*	/
O=C(O)CSc1ccn(Cc2ccccc2)c1	0	/	/
Cc1cc(C)cc(CC(Cc2nc3ccccc3[nH]2)c2nc3ccccc3[nH]2)c1 (stereo not given)	/	37*	/
